The values that follow come from PubChem BioAssay (NCI).

Molecules are shown by their SMILES. This is part of a sample that, as a whole, favours compounds with a hit. Of some 83,000 tested, about 20% had one in any assay.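 The test compound was applied at a single concentration to cells in 96-well plates for 48 hours, and percent growth was recorded.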 Unmarked numbers belong to inactive results. Active and inactive are the calls of the source. Rule for the calls: active = growth percent below 10; inactive = the rest.

In this test the test system is MDA-MB-468 breast. Briefly: NCI-60 one-dose screen, 48 h (100 = growth as untreated, 0 = no growth, -100 = all killed). The conditions noted are these: 10 µM unless noted.
For the compound `N[C@@H]1CCC[C@H]1NCCCCN1C(=O)c2cccc3cc([N+](=O)[O-])cc(c23)C1=O`, the growth was 31.9%. Take `C[N+]1=C(/C=C/c2ccccc2Cl)C(C)(C)c2ccccc21`: the growth was 88.1%. On to `CN(C)CCOC(=O)Nc1ccccc1Cl`, for which the growth is 113%. For `CC(=O)OCCOc1cc(Cl)c(Cl)cc1Cl`, the growth is 93.9%. In the case of `O=C1/C(=C/c2ccc([N+](=O)[O-])cc2)COc2ccc(O)cc21` it was 77.3%; in that of `CCC(=C(c1ccc(OCCN2CCCCCC2)cc1)c1ccc(OCCN2CCCCCC2)cc1)c1ccc(Cl)cc1`, -83.3% (active); in that of `COc1cc2c3c(c4c5ccccc5[nH]c4c2c(OC)c1OC)C(=O)N(CCN1CCCCC1)C3=O`, 63.7%. `C=CCn1c(SCC(=O)Nc2ccc(C(=O)/C=C/c3cc(OC)c(OC)c(OC)c3)cc2)nnc1-c1cc(-c2ccc(S(C)(=O)=O)cc2)nc2ccccc12`: the growth is 88.8%. In the case of `CCCCn1c(-c2ccc(C(=O)O/N=C(\N)c3ccc(OC)cc3)cc2)nc(-c2ccccc2)c1-c1ccccc1`, the growth was -14.4% (active).

Take `COc1ccc(NC(=O)c2ccc(-c3ccccc3)cc2)c(C(N)=O)c1`: the growth was 109%. To `O=C(O)c1cccnc1Br` belongs 102%; to `COc1ccccc1CNc1c2ccccc2nc2ccccc12`, 28.3%; to `O=C(O)c1cccc(CN2CCN(c3cc4c(cc3F)c(=O)c(C(=O)O)cn4C3CC3)CC2)c1O`, 101%. In the case of `C=C1C(=O)O[C@H]2[C@H]1CC/C(C=Nc1ccc(C(F)(F)F)cc1N)=C\CC[C@@]1(C)O[C@@H]21` it was 1.92% (active); in that of `COc1cnc2c(c1)C(=O)c1c-2n(CCCN2CCNCC2)c(=O)c2cc([N+](=O)[O-])ccc12`, -74.8% (active); in that of `O=C(CCl)N1CCN(C/C=C/c2ccccc2)CC1`, 81%. As for `O=C1C2=C(CCN(Cc3ccccc3)C2)N2CCN=C2N1Cc1ccc(F)cc1F`, the growth is 5.49% (active).

For the compound `O=c1oc2ccc(F)cc2c(=O)n1-c1ccc(Br)cc1F`, the growth was 0.698% (active). As for `COc1cc(CN(c2ccc(C)cc2)C2OC(=O)c3ccccc32)cc(OC)c1OC` (stereo not given), the growth is 25%. In the case of `Cc1cccc(/C=C2\CN(C(=O)OC(C)(C)C)C/C(=C\c3cccc(C)c3)C2=O)c1` it was 103%. Take `O=C(N/N=C/c1ccccc1Cl)C(=O)Nc1cccc(C(F)(F)F)c1`: the growth is 89.1%. With `Cc1c(C(=O)N[C@@H](Cc2ccccc2)C(=O)C(=O)NCc2ccc(F)cc2)[nH]c2ccccc2c1=O`, the growth is 94.5%. To `CCOC(=O)c1c(NCC(=O)Nc2cccc([N+](=O)[O-])c2)sc(C(C)=O)c1C` belongs -22.5% (active); to `N#Cc1ccccc1Cn1c2nc(=N)c3ccccc3c-2nc2ccccc21`, 24.3%. Take `COc1cccc(-c2cc(-c3cc4ccccc4oc3=O)nc(N)n2)c1`: the growth was 92.7%. To `COc1ccc2c(c1OC)CO[C@@H]2[C@H]1c2c(cc3c(c2OC)OCO3)CCN1S(=O)(=O)c1cn(C)cn1` belongs 17.4%; to `COc1cc(-c2nc3sccn3c2-c2ccnc(S(C)(=O)=O)n2)ccc1F`, 72.3%. In the case of `C#CCOc1ccc2ncnc(NCc3cccc(NC(=O)CCl)c3)c2c1` it was 4.87% [8.25 µM] (active). For `CC1C=CC(OC(=O)C(C)(O)CCC(O)(C(=O)OC2CC(O)C(C(C)C)CC2(C)O)C(C)C)(C(C)C)CC1` (stereo not given), the growth was -69.9% [4.63 µM] (active).

Turning to `COc1ccc(NC(=O)Cn2cc(CN3C(=O)c4ccc([N+](=O)[O-])cc4C3=O)nn2)cc1`, the growth is 110%. To `CCCNC(=O)Oc1ccc(/C(=C(/C)Cc2ccc(OC)cc2)c2ccc(OCCCN(C)C)cc2)cc1` belongs 73.6%; to `COc1ccc(/C=C2\N=C(c3ccccc3)N(C(=O)c3ccccc3O)NC2=O)cc1`, 106%. Consider `O=c1[nH]c2ccccc2cc1-c1nnc(Cc2ccccc2)o1`, for which the growth was 53.9%. In the case of `COc1c(C2CC(=O)Nc3c2cnn3Cc2ccco2)cc2c(c1OC)OCO2` (stereo not given) it was 16.2%; in that of `c1ccc2cc(Cn3cc(CSc4nc5ccccc5s4)nn3)ccc2c1`, 106%. For `C[C@H]1[C@H](C)CC[C@]2(C(=O)O)CC[C@]3(C)C(=CC[C@@H]4[C@@]5(C)C[C@@H](Cc6cn([C@@H]7O[C@H](CO)[C@@H](O)[C@H](O)[C@H]7O)nn6)[C@H](O)C(C)(C)[C@@H]5CC[C@]43C)[C@H]12`, the growth was 94.1%. In the case of `CCOc1cc(Cl)c(C(C)NC(=O)c2cccc(OC)c2)cc1OCC` (stereo not given) it was -61.6% (active). For `CCCCCCCCCCCCCCCCCC1=NCCN1CCO`, the growth was 102%. In the case of `O=C(Nc1ncc(Cc2cc(Cl)ccc2Cl)s1)c1cccs1` it was 18%. In the case of `COc1ccc(/C=N/NC(=O)c2[nH]c3ccc(Br)cc3c2-c2ccccc2)s1` it was -24% (active).
